These results are taken from PubChem BioAssay (NCI).

About 83,000 compounds went through this panel and 20% of them were active in at least one assay; those are over-represented in the sample as a whole.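 Plates (96-well) were seeded with cells, treated with compound at one concentration, and incubated for 48 hours before percent growth was determined.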 Unmarked numbers belong to inactive results. Calls of active or inactive are those of the source. How the source made its calls: active means growth percent below 10; inactive means the rest.

Some test systems named below: RPMI-8226 leukemia; OVCAR-8 ovarian; OVCAR-4 ovarian; SK-OV-3 ovarian; IGROV1 ovarian; OVCAR-3 ovarian; HS 578T breast; NCI/ADR-RES ovarian; BT-549 breast; MDA-MB-435 melanoma; SW-620 colon; MCF7 breast; HCT-116 colon; HCC-2998 colon; KM12 colon; OVCAR-5 ovarian; T-47D breast.
Common to all, as to test: NCI-60 one-dose screen, 48 h (100 = growth as untreated, 0 = no growth, -100 = all killed)
What all share (conditions): 10 µM unless noted

With `CC[C@]1(O)CC2CN(CCc3c([nH]c4ccccc34)[C@@](C(=O)OC)(c3cc4c(cc3OC)N(C)[C@H]3[C@@](O)(C(=O)OC)[C@H](OC(C)=O)[C@]5(CC)C=CCN6CC[C@]43[C@@H]65)C2)C1` (stereo not given in full), the growth in the assay with RPMI-8226 leukemia is 2.81% (active); with OVCAR-8 ovarian it was 12.6%; in the assay with OVCAR-4 ovarian, 33.2%; in the assay with SK-OV-3 ovarian, 6.74% (active); in the assay with IGROV1 ovarian, 15.9%; with OVCAR-3 ovarian, -56% (active). The growth is 29.7% in the assay on HS 578T breast; -17.4% (active) in the assay on NCI/ADR-RES ovarian; 34.2% in the assay with BT-549 breast; -17.8% (active) with MDA-MB-435 melanoma; 21.6% in the assay with SW-620 colon; 8.22% (active) in the assay on MCF7 breast. Further, the growth in the assay with HCT-116 colon is 1.69% (active); with HCC-2998 colon, -23.4% (active); with KM12 colon, -7.67% (active).
For the compound `CCN(CC)CCOc1ccc(C2=C(c3ccccc3)CCc3cc(OC)ccc32)cc1`, the growth with RPMI-8226 leukemia is -64.7% (active); in the assay with OVCAR-8 ovarian, 46.6%; in the assay on OVCAR-5 ovarian, 22.2%; with OVCAR-4 ovarian, 52.3%; with SK-OV-3 ovarian, 68.9%; in the assay on OVCAR-3 ovarian, 12.7%. Besides, the growth in the assay with HS 578T breast is -6.19% (active); in the assay with T-47D breast, 25%; in the assay on MDA-MB-435 melanoma, -33.9% (active); in the assay on SW-620 colon it was -59% (active); with MCF7 breast, -9.06% (active); in the assay on HCT-116 colon, 5.52% (active). For the same compound, the growth with KM12 colon was -18.4% (active).
In the case of `Cc1cc(C(=O)O)c(C)cc1C(=O)O`, the growth in the assay on RPMI-8226 leukemia was 102%; in the assay on OVCAR-8 ovarian, 104%; in the assay with OVCAR-5 ovarian, 96%; with SK-OV-3 ovarian, 106%; in the assay with IGROV1 ovarian, 85.3%; in the assay on OVCAR-3 ovarian it was 136%. Also, the growth was 122% in the assay with HS 578T breast; 105% with NCI/ADR-RES ovarian; 104% with T-47D breast; 103% in the assay with BT-549 breast; 113% in the assay on MDA-MB-435 melanoma; 114% in the assay with SW-620 colon. Further, the growth is 96% with MCF7 breast, 105% in the assay with HCT-116 colon, 95.1% in the assay with HCC-2998 colon and 113% with KM12 colon.
In the case of `Nc1cc(Cl)c(S(N)(=O)=O)cc1S(N)(=O)=O`, the growth in the assay on RPMI-8226 leukemia was 122%; in the assay with OVCAR-8 ovarian, 115%; in the assay on OVCAR-5 ovarian it was 102%; in the assay with OVCAR-4 ovarian, 96.6%; in the assay with SK-OV-3 ovarian, 117%; in the assay on OVCAR-3 ovarian, 137%. Also, the growth was 106% in the assay with HS 578T breast; 35.1% with NCI/ADR-RES ovarian; 117% in the assay with T-47D breast; 113% in the assay on MDA-MB-435 melanoma; 107% in the assay on SW-620 colon; 96.2% in the assay on MCF7 breast. The growth in the assay on HCT-116 colon is 121%; with KM12 colon, 105%.
For the compound `Cn1c(N)c(N=O)c(=O)[nH]c1=O`, the growth was 83.9% with RPMI-8226 leukemia; 104% in the assay on OVCAR-8 ovarian; 106% in the assay with OVCAR-5 ovarian; 115% in the assay with SK-OV-3 ovarian; 107% in the assay with IGROV1 ovarian; 112% in the assay with OVCAR-3 ovarian. The growth with HS 578T breast is 99.8%; in the assay on NCI/ADR-RES ovarian, 103%; in the assay with T-47D breast, 98%; in the assay on BT-549 breast, 93.5%; in the assay with MDA-MB-435 melanoma it was 108%; in the assay with SW-620 colon, 107%. The growth is 106% with MCF7 breast, 104% in the assay with HCT-116 colon, 118% with HCC-2998 colon and 99% in the assay on KM12 colon.
For `CC(C)(C)c1ccc(C(O)CCCN2CCC(C(O)(c3ccccc3)c3ccccc3)CC2)cc1` (stereo not given), the growth was -38.8% (active) in the assay with RPMI-8226 leukemia; -38.5% (active) in the assay with OVCAR-8 ovarian; -20.7% (active) in the assay on OVCAR-5 ovarian; -48.9% (active) in the assay with SK-OV-3 ovarian; 34.7% with IGROV1 ovarian; -83.9% (active) in the assay with OVCAR-3 ovarian. In addition, the growth in the assay on HS 578T breast was -45.3% (active); in the assay with NCI/ADR-RES ovarian, -46.6% (active); with T-47D breast, -69.3% (active); in the assay on BT-549 breast it was 42.1%; in the assay on MDA-MB-435 melanoma, -93.2% (active); in the assay on SW-620 colon, -77.1% (active). For the same compound, the growth is -100% (active) in the assay with HCT-116 colon, -90.1% (active) in the assay with HCC-2998 colon and -73.5% (active) in the assay with KM12 colon.
Regarding `O=C(c1ccccc1)c1ccccc1Cl`, the growth with RPMI-8226 leukemia is 88.5%; in the assay with OVCAR-8 ovarian, 108%; in the assay on OVCAR-5 ovarian, 104%; in the assay with SK-OV-3 ovarian it was 108%; in the assay with IGROV1 ovarian, 106%; in the assay with OVCAR-3 ovarian, 106%. Further, the growth is 102% in the assay with HS 578T breast; 105% in the assay with NCI/ADR-RES ovarian; 98.9% in the assay on T-47D breast; 85.8% in the assay on BT-549 breast; 102% in the assay on MDA-MB-435 melanoma; 106% in the assay with SW-620 colon. For the same compound, the growth is 107% in the assay with MCF7 breast, 101% in the assay on HCT-116 colon, 117% in the assay with HCC-2998 colon and 96% in the assay with KM12 colon.
As to `O=[N+]([O-])c1ccc(N/N=C/c2c(O)ccc3ccccc23)nc1`, the growth with RPMI-8226 leukemia was 31%; in the assay with OVCAR-8 ovarian, 34.9%; with OVCAR-5 ovarian it was 77.5%; in the assay on OVCAR-4 ovarian, 21.2%; with SK-OV-3 ovarian, 50.9%; with OVCAR-3 ovarian, 20.3%. Further, the growth is 117% in the assay with HS 578T breast; 27.3% with NCI/ADR-RES ovarian; 47.4% in the assay with T-47D breast; 58.5% with MDA-MB-435 melanoma; 48.7% in the assay on SW-620 colon; 17.3% in the assay on MCF7 breast. Besides, the growth is 25.9% with HCT-116 colon, 54.2% in the assay with HCC-2998 colon and 44.2% in the assay with KM12 colon.
For `S=C(Nc1ccc(C2=NCCN2)cc1)Nc1ccc(C2=NCCN2)cc1`, the growth is 94.4% in the assay with RPMI-8226 leukemia; 96.2% with OVCAR-8 ovarian; 97.7% in the assay on OVCAR-5 ovarian; 108% in the assay on SK-OV-3 ovarian; 108% with IGROV1 ovarian; 110% in the assay on OVCAR-3 ovarian. In addition, the growth in the assay on HS 578T breast was 110%; in the assay on T-47D breast it was 83.2%; in the assay on BT-549 breast it was 87.9%; in the assay with MDA-MB-435 melanoma, 102%; in the assay with SW-620 colon, 107%; with MCF7 breast, 103%. For the same compound, the growth is 107% with HCT-116 colon, 104% in the assay on HCC-2998 colon and 101% with KM12 colon.
